SMILES strings stand for the structures. The list shows a part of the results. Results filed as inconclusive are left out. Values without a mark were called inactive. The source made the active and inactive calls. The call rests on the fitted dose curve; in most records, active means well fitted cell-killing curve with a large enough effect; inconclusive means small, poorly fitted or top-dose-only effect; inactive means flat fitted curve, though single readings scatter.
On the % scale 0 is the no-effect control and ±100 the full control effect; potency means the concentration at half of the fitted maximal effect.

This test can be described thus: qHTS screen for small molecules that inhibit ELG1-dependent DNA repair: Hit Confirmation with Unstimulated Viability Assay.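 Further: compound exposure lasted 16 hours before reading; nearly all actives have a fitted effect of over 55% in size.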 As to conditions: cell viability counter-screen, luminescence; series mostly up to 45.9 µM; activity change, negative = loss of viability: at the top concentration. From the text: Cancer cells divide rapidly compared to normal cells in the body. During cell division, cancer cells need to duplicate their genome by DNA replication. The failure of genome duplication leads to cancer cells' death. Therefore, inhibitors of DNA replication could specifically kill cancer cells. Based on this concept, many chemotherapeutic agents were developed and have been used to treat cancer patients. However, there are a limited number of agents available in the clinical setting, and some of those that do exist have low efficacy and severe side effects. Therefore, if we can find the compounds that effectively block DNA replication either by directly damaging DNA or by inhibiting other cellular mechanisms, the options for cancer treatment will be broadened. With this in mind, we developed a quantitative high-throughput ELG1-luciferase reporter gene assay. Small molecules that specifically block ELG1 function in response to DNA damage can be identified by monitoring the suppression of luciferase activity. Since ELG1 defines a pathway for repairing DNA damage, agents blocking ELG1 function can be used to sensitize cancer cells to chemotherapeutic agents whose mechanism of action involves the induction of DNA damage.
NIH Molecular Libraries Probe Production Network [MLPCN]
NIH Chemical Genomics Center [NCGC]
Assay Provider: Kyungjae Myung, NHGRI, NIH
For genotoxicity screening, 2,000 cells in 4 uL/well were dispensed into white, solid-bottom 1536-well plates using a solenoid-based dispenser. 23 nL compound or DMSO vehicle were added by a pin tool, the plates were incubated 16 hr at 37 °C and 5% CO2. 5 ul ONE-Glo (Promega) was then added to each plate and following a 30 min incubation at room temperature, luciferase activity was quantified on a ViewLux CCD-based plate reader.
For orientation: In qHTS, concentration-response curves come from the screen itself.
With `CC12CCC(C(=O)N3CCN(c4ncccn4)CC3)(c3nc4ccccc4nc31)C2(C)C` (stereo not given), the “activity change, negative = loss of viability” value was -9.41%. For `CN(CC1CCCO1)S(=O)(=O)c1ccc(C(=O)Nc2ccc(F)cc2)cc1` (stereo not given), the “activity change, negative = loss of viability” value was -7.82%. Same read-out and setting: next, `Cc1ccccc1NC(=O)CSc1nc2ccc(Nc3nc(N4CCOCC4)nc(N4CCOCC4)n3)cc2s1`: -11.1%. Consider `Cc1ccc(C)c(S(=O)(=O)N2CCN(c3ncnc4sccc34)CC2)c1`, for which the Potency was 6.28 µM (active).

For `NC(=O)c1sc2nc3c(c(-c4ccccc4)c2c1N)CCC3`, the “activity change, negative = loss of viability” value is -9.78%. Take `CN(C)c1ccnc2sc3c(=O)n(Cc4ccccc4)cnc3c12`: the “activity change, negative = loss of viability” value was -1.4%. Same read-out and setting: then `CC(=O)N1CCc2cc(Br)cc(S(=O)(=O)CCC(=O)Nc3c(C)n(C)n(-c4ccccc4)c3=O)c21`, with -1.72%. Consider `Nc1nnc(SCC(=O)Nc2ccc3nc(SCC(=O)Nc4ccccc4)sc3c2)s1`, for which the “activity change, negative = loss of viability” value is -15%.

For the compound `COc1ccc(NC(C)=O)cc1NC(=O)CN1CCN(C2c3ccccc3-c3ccccc32)CC1`, the “activity change, negative = loss of viability” value is -13.3%.

Consider `CS(=O)(=O)c1ccc2nc(NC(=O)C3CCCCC3)sc2c1`, for which the “activity change, negative = loss of viability” value was -2.4%. On the same count and under the same terms, next, `COc1ccc(-c2nn(-c3ccccc3)cc2/C=C\C(=O)N2CCOCC2)cc1[N+](=O)[O-]`: 6.03%. Regarding `OCCCNc1nccc(-c2cc(Nc3cccc(Cl)c3)ncn2)n1`, the Potency is 9.97 µM (active). For `Cc1ccc(Nc2nc(N3CCOCC3)nc(N3CCOCC3)n2)cc1Cl`, the “activity change, negative = loss of viability” value is -6.73%.

For `CC(=O)c1c(C)n(-c2ccc(C)cc2)c2ccc(O)cc12`, the “activity change, negative = loss of viability” value is -1.71%. As for `COc1ccc(-c2cc(C(=O)N(C)CC(=O)Nc3ccccc3Cl)c3ccccc3n2)cc1OC`, the “activity change, negative = loss of viability” value is -15.8%. On to `COc1ccc(NC(=O)C2CCC(CNc3c(N4CCCCC4)c(=O)c3=O)CC2)c(OC)c1` (stereo not given), for which the Potency is 25 µM (active). As to `Cc1nnc(N/N=C/c2ccccn2)[nH]c1=O`, the “activity change, negative = loss of viability” value is -9.82%. `CCc1ccc(N(CC)c2ncnc3nc[nH]c23)cc1`: the “activity change, negative = loss of viability” value is -6.97%. Consider `O=C(Nn1c(SCc2ccc([N+](=O)[O-])cc2)nc2ccccc2c1=O)c1ccc(F)cc1`, for which the “activity change, negative = loss of viability” value was -4.1%. The same measure, in the same setting: then `CS(=O)c1ccc(/C=C2\C=Cc3ccccc32)cc1` (stereo not given), with -2.21%.

These data come from PubChem BioAssay AID624252 (National Center for Advancing Translational Sciences (NCATS), 2012).
